The nature of experiment [1]: small molecules captured by biotinylated probe aFSTL3 – biochemical, small-molecule microarray, fluorescence 635/667, stem cell growth factor project, primary screen (AID 1064).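 Further: measures binding of the biotinylated anti-FSTL3 antibody to printed compounds.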 To be noted: higher = more signal.
The nature of experiment [2]: binders from COS7 lysate, DM2A8 probe, primary screen, torsin A project, cell lysate, small-molecule microarray, fluorescence 635/667 (AID 1065). Conditions: higher = more signal, COS7 lysate expressing mutant human TOR1A.
Experiment [3] is described as follows: small molecules captured by biotinylated probe aFGF2 – biochemical, small-molecule microarray, fluorescence 635/667, stem cell growth factor project, primary screen (AID 1067).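 Further: measures binding of biotinylated aFGF2 protein to printed compounds on slides; z-score merges feature fluorescence and signal-to-noise across triplicate slides.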 Conditions: higher = more signal.
A short description of experiment [4]: small molecules captured by biotinylated probe aFGF10 – biochemical, small-molecule microarray, fluorescence 635/667, stem cell growth factor project, primary screen (AID 1071).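 Further: score merges 667 nm spot intensity and signal to noise from triplicate slides.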 To be noted: higher = more signal.
Experiment [5] has as its target Neurogenic locus notch homolog protein 2 (Homo sapiens) (UniProt Q04721). Kind of experiment: small molecules binding Notch2 protein – biochemical, small-molecule microarray, 635 nm fluorescence, stem cell growth factors, primary screen (AID 1073). To be noted: higher = more signal.
The target of experiment [6] is Pro-neuregulin-1, membrane-bound isoform (Homo sapiens) (UniProt Q02297). Kind of experiment: small molecules binding neuregulin-1 protein – biochemical, small-molecule microarray, fluorescence 635/667, psychiatric disease protein project, primary screen (AID 1075).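 Further: score combines 667 nm spot fluorescence with signal to noise.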 Conditions: NRG1 binding, 635 nm fluorescence, higher = more signal.
The test system of experiment [7] is Neuregulin-1 EGF-like domain. Kind of experiment: small molecules binding NRG1 EGF domain – biochemical, small-molecule microarray, 635 nm fluorescence, primary screen (AID 1081).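 Further: binding of the protein to compounds printed on small-molecule microarray slides.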 To be noted: higher = more signal.
A short description of experiment [8]: FRG1 expression reporter modulators in myotubes – cell-based, C2C12 myotubes, firefly/Renilla luciferase, luminescence, FRG1 inhibition for FSHD, primary screen (AID 1084). Conditions: FRG1 promoter luciferase, higher = more signal, called active from +8 up or from −8 down.
Experiment [9] can be described thus: small molecules captured by biotinylated probe aFST – biochemical, small-molecule microarray, fluorescence 635/667, stem cell growth factor project, primary screen (AID 1086).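 Further: score merges 667 nm fluorescence with signal-to-noise of each printed compound spot.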 To be noted: higher = more signal.
The nature of experiment [10]: binders of probe aHhip on microarray, primary screen, stem cell growth factor project, biochemical, small-molecule microarray, fluorescence 635/667 (AID 1087).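 Further: score merges spot fluorescence at 667nm with spot signal to noise ratio.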 Conditions: higher = more signal.
Experiment [11] relates to PRMT1 (protein arginine N-methyltransferase 1). Kind of experiment: small molecules binding arginine methyltransferase PRMT1 – biochemical, small-molecule microarray, 635 nm fluorescence, primary screen (AID 1088).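 Further: binding of Prmt1 protein to compounds spotted on small-molecule microarray slides.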 Conditions: higher = more signal.
Experiment [12] in a line: growth effects on S. cerevisiae YJM789 – YJM789 clinical isolate, OD600, 24 h, basal, primary screen (AID 1089).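 Further: growth of clinical yeast isolate S. cerevisiae YJM 789 seeded 1000 cells per well; test concentration not given here.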 To be noted: higher = more signal, called active from +8 up or from −8 down.
Experiment [13] can be described thus: S. pombe growth modifiers, basal conditions – strain 972, OD600, 24 h, no modulator, primary screen (AID 1090).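 Further: basal condition with compound alone and no growth modifier present; test concentration not given here.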 To be noted: S. pombe 972 growth, higher = more signal, called active from +8 up or from −8 down.
The nature of experiment [14]: budding yeast growth modifiers under rapamycin – strain BY4716, OD600, 96 h, primary screen (AID 1091). Further: test concentration not given here. To be noted: S. cerevisiae BY4716 + rapamycin, higher = more signal, called active from +8 up or from −8 down.
Experiment [15] has as its target Torsin-1A-interacting protein 2 (Homo sapiens) (UniProt Q8NFQ8). The experiment can be described thus: small molecules binding lysate-expressed LULL1 – cell lysate, human LULL1 lysate, 635/667 nm fluorescence, primary screen (AID 1092).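 Further: probe is lysate of COS7 cells overexpressing human LULL1; score merges per-feature 667 nm fluorescence with signal-to-noise.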 Conditions: small-molecule microarray, hLULL1 lysate binding, 635 nm fluorescence; higher = more signal.
The nature of experiment [16]: optical density change of DRC41 E. coli – strain DRC41, OD650, 24 h, E. coli filamentation project, primary screen (AID 1093).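 Further: MC1000 strain lacking acrAB efflux and sulA so SOS filamentation is blocked; test concentration not given here.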 To be noted: E. coli DRC41 growth, higher = more signal, called active from +8 up or from −8 down.
Experiment [17] can be described thus: probe aLefty2 binding to arrayed compounds – biochemical, biotinylated probe, 635/667 nm fluorescence, primary screen (AID 1094).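 Further: score merges spot fluorescence near 667 nm with spot signal-to-noise ratio.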 To be noted: small-molecule microarray, higher = more signal.
In experiment [18] the test system is Noggin (protein binding on small-molecule microarray). The experiment can be described thus: small molecules binding Noggin protein – biochemical, 635/667 nm fluorescence, primary screen (AID 1095).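 Further: score merges 667 nm feature fluorescence with signal to noise over triplicate slides.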 Conditions: 635 nm fluorescence, higher = more signal.
Experiment [19] deals with Neurogenic locus notch homolog protein 3 (Homo sapiens) (UniProt Q9UM47). The experiment can be described thus: small molecules binding NOTCH3 protein – biochemical, 635/667 nm fluorescence, primary screen (AID 1096). To be noted: small-molecule microarray, 635 nm fluorescence, higher = more signal.
Experiment [20] is described as follows: probe aEGFR binding to arrayed compounds – biochemical, biotinylated probe, 635/667 nm fluorescence, primary screen (AID 1097).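 Further: probe is a biotinylated anti-EGFR antibody binding compounds printed on slides; score combines fluorescence near 667 nm and signal to noise of each spot.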 To be noted: small-molecule microarray, higher = more signal.

Calls of active or inactive are those of the source.

Sequence of Torsin-1A-interacting protein 2 (Homo sapiens) (Q8NFQ8 whole entry, looked up): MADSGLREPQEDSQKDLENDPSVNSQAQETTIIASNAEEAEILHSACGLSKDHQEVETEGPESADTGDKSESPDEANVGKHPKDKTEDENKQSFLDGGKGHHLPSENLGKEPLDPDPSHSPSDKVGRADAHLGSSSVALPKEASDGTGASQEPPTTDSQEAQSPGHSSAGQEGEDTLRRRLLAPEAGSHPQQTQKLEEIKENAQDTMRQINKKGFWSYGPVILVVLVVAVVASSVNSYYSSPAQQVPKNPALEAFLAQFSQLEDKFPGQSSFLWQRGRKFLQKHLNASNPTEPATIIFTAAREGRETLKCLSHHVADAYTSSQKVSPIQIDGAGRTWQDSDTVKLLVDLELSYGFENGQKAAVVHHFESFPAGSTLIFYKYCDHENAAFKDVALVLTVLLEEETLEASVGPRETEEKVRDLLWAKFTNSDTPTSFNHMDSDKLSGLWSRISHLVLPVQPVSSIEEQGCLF
Sequence of Neurogenic locus notch homolog protein 2 (Homo sapiens) (Q04721 whole entry, looked up, canonical isoform): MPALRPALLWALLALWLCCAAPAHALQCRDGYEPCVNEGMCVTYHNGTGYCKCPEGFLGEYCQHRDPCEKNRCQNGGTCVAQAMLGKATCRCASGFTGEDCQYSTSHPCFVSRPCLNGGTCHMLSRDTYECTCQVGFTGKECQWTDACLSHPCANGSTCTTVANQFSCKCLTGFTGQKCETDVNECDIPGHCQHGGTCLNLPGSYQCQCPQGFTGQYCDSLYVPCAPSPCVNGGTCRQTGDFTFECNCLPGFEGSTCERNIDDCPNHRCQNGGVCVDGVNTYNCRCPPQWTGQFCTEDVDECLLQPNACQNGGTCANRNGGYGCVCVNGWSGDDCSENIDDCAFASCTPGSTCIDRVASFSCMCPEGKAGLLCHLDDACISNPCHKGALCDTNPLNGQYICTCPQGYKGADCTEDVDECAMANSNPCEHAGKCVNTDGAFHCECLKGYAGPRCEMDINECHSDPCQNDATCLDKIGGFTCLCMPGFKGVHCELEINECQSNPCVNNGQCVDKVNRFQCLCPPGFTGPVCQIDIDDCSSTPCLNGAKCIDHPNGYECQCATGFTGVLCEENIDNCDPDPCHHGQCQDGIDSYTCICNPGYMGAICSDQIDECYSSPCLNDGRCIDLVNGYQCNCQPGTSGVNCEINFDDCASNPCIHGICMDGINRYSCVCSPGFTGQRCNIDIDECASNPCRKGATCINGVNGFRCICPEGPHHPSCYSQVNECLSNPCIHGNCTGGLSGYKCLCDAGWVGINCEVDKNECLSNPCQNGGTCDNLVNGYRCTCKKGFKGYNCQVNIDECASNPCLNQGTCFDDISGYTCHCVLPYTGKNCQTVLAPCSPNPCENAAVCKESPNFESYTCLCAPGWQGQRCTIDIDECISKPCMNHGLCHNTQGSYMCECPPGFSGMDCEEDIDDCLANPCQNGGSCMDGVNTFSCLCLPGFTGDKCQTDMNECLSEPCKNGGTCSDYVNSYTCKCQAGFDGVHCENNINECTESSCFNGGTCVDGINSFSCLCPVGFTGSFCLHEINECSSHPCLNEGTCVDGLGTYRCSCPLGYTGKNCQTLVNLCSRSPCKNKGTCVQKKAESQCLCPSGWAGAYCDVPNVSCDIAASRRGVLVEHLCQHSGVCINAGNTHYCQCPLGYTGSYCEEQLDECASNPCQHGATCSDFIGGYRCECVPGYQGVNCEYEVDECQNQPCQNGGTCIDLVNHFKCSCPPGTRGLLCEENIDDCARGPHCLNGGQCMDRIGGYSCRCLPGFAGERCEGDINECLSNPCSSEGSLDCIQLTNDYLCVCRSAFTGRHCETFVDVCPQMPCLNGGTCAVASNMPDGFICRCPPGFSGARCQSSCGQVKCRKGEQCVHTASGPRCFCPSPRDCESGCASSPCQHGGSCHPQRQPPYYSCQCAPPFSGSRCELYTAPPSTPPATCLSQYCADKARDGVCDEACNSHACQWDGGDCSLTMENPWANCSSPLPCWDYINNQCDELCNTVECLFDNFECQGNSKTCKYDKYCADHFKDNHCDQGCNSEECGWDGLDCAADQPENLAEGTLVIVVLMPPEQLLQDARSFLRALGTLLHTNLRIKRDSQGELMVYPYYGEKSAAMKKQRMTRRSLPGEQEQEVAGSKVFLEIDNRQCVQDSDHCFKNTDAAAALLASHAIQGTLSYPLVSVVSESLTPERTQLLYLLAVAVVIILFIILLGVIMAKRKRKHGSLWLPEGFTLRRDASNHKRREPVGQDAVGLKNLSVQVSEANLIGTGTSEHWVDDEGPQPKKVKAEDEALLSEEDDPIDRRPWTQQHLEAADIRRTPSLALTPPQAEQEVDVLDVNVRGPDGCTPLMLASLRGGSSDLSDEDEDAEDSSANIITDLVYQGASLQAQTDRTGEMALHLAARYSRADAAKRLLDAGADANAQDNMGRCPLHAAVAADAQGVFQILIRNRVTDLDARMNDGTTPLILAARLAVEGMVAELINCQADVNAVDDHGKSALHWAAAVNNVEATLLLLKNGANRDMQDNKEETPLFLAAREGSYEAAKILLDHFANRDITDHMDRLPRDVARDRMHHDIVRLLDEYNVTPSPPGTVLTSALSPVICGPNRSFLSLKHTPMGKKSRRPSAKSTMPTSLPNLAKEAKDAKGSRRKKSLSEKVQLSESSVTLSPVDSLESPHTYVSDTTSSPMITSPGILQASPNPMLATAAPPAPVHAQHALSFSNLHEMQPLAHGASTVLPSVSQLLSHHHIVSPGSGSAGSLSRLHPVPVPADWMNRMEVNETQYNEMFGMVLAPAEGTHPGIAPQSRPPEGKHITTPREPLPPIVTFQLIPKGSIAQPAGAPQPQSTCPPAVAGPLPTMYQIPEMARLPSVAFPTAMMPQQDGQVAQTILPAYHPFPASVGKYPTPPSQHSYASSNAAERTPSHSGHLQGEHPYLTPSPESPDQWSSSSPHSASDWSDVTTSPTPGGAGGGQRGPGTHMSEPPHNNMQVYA
Sequence of Pro-neuregulin-1, membrane-bound isoform (Homo sapiens) (Q02297 whole entry, looked up, the tested form may be a part, canonical isoform): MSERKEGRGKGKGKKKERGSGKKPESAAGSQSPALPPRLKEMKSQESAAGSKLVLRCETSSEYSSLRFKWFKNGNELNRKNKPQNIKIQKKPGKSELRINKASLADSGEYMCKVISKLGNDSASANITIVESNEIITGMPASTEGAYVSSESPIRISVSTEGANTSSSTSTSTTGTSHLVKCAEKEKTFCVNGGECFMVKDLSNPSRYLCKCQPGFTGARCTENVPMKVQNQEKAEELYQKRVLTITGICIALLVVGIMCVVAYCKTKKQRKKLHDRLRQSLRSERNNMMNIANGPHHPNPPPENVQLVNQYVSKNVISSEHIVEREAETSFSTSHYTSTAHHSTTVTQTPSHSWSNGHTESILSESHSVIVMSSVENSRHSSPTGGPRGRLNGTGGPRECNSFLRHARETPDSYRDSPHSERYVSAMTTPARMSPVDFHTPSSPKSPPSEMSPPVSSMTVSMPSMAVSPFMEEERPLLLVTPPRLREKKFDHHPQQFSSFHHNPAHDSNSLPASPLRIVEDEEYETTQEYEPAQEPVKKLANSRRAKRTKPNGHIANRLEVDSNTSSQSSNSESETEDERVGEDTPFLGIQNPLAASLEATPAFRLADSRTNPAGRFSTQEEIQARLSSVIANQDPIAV

In the case of `C=CCOC(=O)[C@@H]1[C@H]2C(=O)O[C@H](c3ccccc3)[C@H](c3ccccc3)N2[C@H](c2ccc(OCCOC(=O)[C@H]3C[C@H]4C(=O)N[C@@H](CCCCN(C)C)C(=O)N4[C@H]3c3cccc(OCCO)c3)cc2)[C@@]12C(=O)Nc1ccc(I)cc12`, the composite z-score was 0.0594 in experiment [1]; 1.24 in experiment [2]; -0.0308 in [3]; 0.526 in experiment [4]; 0.59 in experiment [5]; 1.55 in [6]. The composite z-score is 1.32 in experiment [7]; 0.312 in experiment [9]; 0.064 in [10]; 1.56 in experiment [11]; 2.81 in experiment [15]; -0.0216 in experiment [17]. In addition, the composite z-score in experiment [18] was 1.03; in experiment [19], 1.08; in experiment [20] it was -0.105. For the same compound, the z-score in experiment [8] is 0.842 (inactive); in experiment [12], 0.95 (inactive); in experiment [13] it was 0.688 (inactive); in experiment [14] it was 3.87 (inactive); in experiment [16] it was 0.0565 (inactive).
As for `COC(=O)C(CC#Cc1ccc2c(c1)[C@]1(C(=O)N2)[C@H](C(=O)O)[C@H]2C(=O)O[C@H](c3ccccc3)[C@H](c3ccccc3)N2[C@@H]1c1ccccc1OCCO)C(=O)OC`, the composite z-score in experiment [1] worked out at 0.232; in experiment [2] it was 0.63; in [3], 0.0762; in experiment [4], 1.12; in experiment [5], 0.866; in experiment [6], 1.27. Also, the composite z-score in experiment [7] was 1.21; in [9], 0.451; in experiment [10], 0.275; in experiment [11], 1.54; in experiment [15] it was 3.04; in experiment [17], 0.396. In addition, the figures for the composite z-score in [18], in experiment [19] and in experiment [20] were 1.27, 1.15 and 0.103, respectively. For the same compound, the z-score was 0.483 (inactive) in experiment [8]; 1.93 (inactive) in experiment [12]; 0.324 (inactive) in experiment [13]; -1.17 (inactive) in experiment [14]; -0.972 (inactive) in [16].
Regarding `Cc1ccc(C(C)CC(O)C2C=CC3C(=O)N(c4ccccc4)C(=O)C3N2Nc2ccc(C(C)C)cc2)o1` (stereo not given), the composite z-score in [1] turned out to be 1.15; in experiment [2], 1.05; in experiment [3], 0.102; in experiment [4], 0.712; in [5], 1.58; in experiment [6] it was 1.93. The composite z-score is 0.765 in experiment [7]; 0.992 in [9]; -0.0772 in [10]; 0.843 in [11]; 1.28 in experiment [15]; 0.295 in experiment [17]. Besides, the composite z-score was -0.641 in experiment [18], 1.04 in [19] and 0.14 in experiment [20]. Further, the z-score in [8] is 0.543 (inactive); in experiment [12] it was 0.379 (inactive); in experiment [13], 0.0145 (inactive); in experiment [14], 0.842 (inactive); in experiment [16], -1.36 (inactive).
Regarding `CCC[C@@H]1C[C@@]1(CCC)[C@@H](NP(=O)(c1ccccc1)c1ccccc1)c1ccc(Cl)cc1`, the composite z-score in experiment [1] was 0.337; in experiment [2] it was -0.23; in experiment [3], 0.0368; in experiment [4] it was -0.387; in [5], -0.615; in experiment [6], -0.23. Also, the composite z-score in [7] was -0.414; in experiment [9], -0.223; in experiment [10], 0.982; in [11], -0.189; in [15] it was 0.334; in [17], -0.0703. The composite z-score in [18] was 0.112; in experiment [19] it was -0.151; in experiment [20], -0.233. For the same compound, the z-score in experiment [8] was 1.8 (inactive); in experiment [12], 1.2 (inactive); in [13], 0.095 (inactive); in experiment [14], 0.956 (inactive); in experiment [16], -1.79 (inactive).
For `CN1C(=O)[C@@]2(CCS(=O)(=O)c3ccccc3)N=C(c3ccc(OCCCO)cc3)O[C@H]2c2ccccc21`, the composite z-score in experiment [1] was 0.185; in experiment [2], 0.394; in [3], -0.102; in experiment [4], 0.832; in experiment [5], 1.45; in [6], 1.59. Also, the composite z-score in experiment [7] is 1.34; in experiment [9], 1.09; in experiment [10], -0.04; in experiment [11], 1.53; in [15] it was 3.05; in [17], 0.276. In addition, the composite z-score in [18] is 0.931; in [19] it was 0.377; in [20], -0.0493. Moreover, the z-score in [8] was -3.84 (inactive); in [12], -0.175 (inactive); in experiment [13], -0.585 (inactive); in [14], 2.05 (inactive); in [16], 0.708 (inactive).

The record behind these values is PubChem BioAssay.
